# Source: the supplement of paper PMC8975748
# Structures can show the parent of a compound that is named as a salt.
# System: Saccharomyces cerevisiae BY4741 SeMeCo community
# Experiment: z-score of subpopulation abundance vs DMSO median, subpopulation auxotrophic for L; higher = larger share of this subpopulation than in DMSO controls
# Details: 10 µM; 24 h; SM minimal medium; subpopulation (auxotrophy): L
# Description: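 Fluorescent four-plasmid SeMeCo (self-establishing metabolically cooperating S. cerevisiae BY4741 community; plasmids pH-mRuby2, pL-mWasabi, pU-eCFP, pM-TagRFP657) was grown 24 h in minimal SM medium with each Selleck FDA-approved drug at 10 µM in 384-well plates. Cells were fixed and imaged by high-content confocal microscopy. For each auxotrophic subpopulation (and the prototroph), a z-score gives the deviation from the DMSO vehicle-control population median.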
row,SMILES,z-score of subpopulation abundance
1,CO/N=C(\C(=O)N[C@@H]1C(=O)N2C(C(=O)[O-])=C(C[n+]3cccc4c3CCC4)CS[C@H]12)c1csc(N)n1 [Cefpirome sulfate],1.19
2,COC(=O)C1=C(C)NC(C)=C(C(=O)OC)C1c1ccccc1[N+](=O)[O-] [Nifedipine],0.52
3,COC(=O)C1=C(C)NC(C)=C(C(=O)OC(C)(C)CN(C)CCC(c2ccccc2)c2ccccc2)C1c1cccc([N+](=O)[O-])c1 (stereo not given) [Lercanidipine hydrochloride],1.4
4,Clc1ccccc1C(c1ccccc1)(c1ccccc1)n1ccnc1 [Clotrimazole],-2.83
5,CO[C@@]1(NC(=O)CSC[C@@H](N)C(=O)O)C(=O)N2C(C(=O)O)=C(CSc3nnnn3C)CS[C@@H]21 [Cefminox Sodium],1.5
6,Cc1nc(Nc2ccc(F)cc2)nc(N2CCc3ccccc3C2C)c1C (stereo not given) [Revaprazan Hydrochloride],0.02
7,c1ccc(-c2ccc(C(c3ccccc3)n3ccnc3)cc2)cc1 (stereo not given) [Bifonazole],-1.29
8,Oc1ccc(Cl)c2cccnc12 [Cloxiquine],-1.33
9,C[C@]12CC[C@@H]3c4ccc(OC(=O)c5ccccc5)cc4CC[C@H]3[C@@H]1CC[C@@H]2O [Estradiol Benzoate],0.05
10,CC[C@@H](CO)NCCN[C@@H](CC)CO [Ethambutol 2HCl],0.27
11,Cc1cc(C)nc(NS(=O)(=O)c2ccc(N)cc2)n1 [Sulfamethazine],0.4
12,CN1C2CCCC1CC(NC(=O)c1nn(C)c3ccccc13)C2 (stereo not given) [Granisetron],-0.54
13,CO/N=C(\C(=O)N[C@@H]1C(=O)N2C(C(=O)OC(C)OC(C)=O)=C(COC(N)=O)CS[C@H]12)c1ccco1 (stereo not given in full) [Cefuroxime axetil],-0.95
14,COc1ccnc(C[S+]([O-])c2nc3cc(OC(F)F)ccc3[nH]2)c1OC (stereo not given) [Pantoprazole],0.22
15,CCN(CC)CC#CCOC(=O)C(O)(c1ccccc1)C1CCCCC1 (stereo not given) [Oxybutynin chloride],-0.83
16,Fc1ccc(C(c2ccc(F)cc2)N2CCN(C/C=C/c3ccccc3)CC2)cc1 [Flunarizine 2HCl],2.04
17,Cc1ncc([N+](=O)[O-])n1CCOC(=O)c1ccccc1 [Metronidazole Benzoate],-0.6
18,CCC(=O)NS(=O)(=O)c1ccc(-c2c(-c3ccccc3)noc2C)cc1 [Parecoxib],0.2
19,CCCc1cc(C(N)=S)ccn1 [Protionamide],0.04
20,CCOC(=O)OC(C)OC1=C(C(=O)Nc2ccccn2)N(C)S(=O)(=O)c2ccccc21 (stereo not given) [Ampiroxicam],-0.1

row,SMILES,z-score of subpopulation abundance
1,CCN1CCN(C(=O)N[C@@H](C(=O)N[C@@H]2C(=O)N3C(C(=O)O)=C(CSc4nnnn4C)CS[C@H]23)c2ccc(O)cc2)C(=O)C1=O [Cefoperazone],0.4
2,CCCCCCCCN=c1ccn(CCCCCCCCCCn2ccc(=NCCCCCCCC)cc2)cc1 [Octenidine Dihydrochloride],3.6
3,COCC(=O)Nc1cc(Sc2ccccc2)ccc1N=C(NC(=O)OC)NC(=O)OC [Febantel],-0.03
4,CC1=C(C(=O)O)N2C(=O)[C@@H](NC(=O)[C@H](N)c3ccc(O)cc3)[C@H]2SC1 [Cefadroxil hydrate],-0.28
5,CN(C)CCCN1c2ccccc2Sc2ccc(Cl)cc21 [Chlorpromazine HCl],-0.35
6,COC(=O)C1=C(C)NC(C)=C(C(=O)OCCN(C)Cc2ccccc2)C1c1cccc([N+](=O)[O-])c1 (stereo not given) [Nicardipine HCl],0.97
7,CN[C@@H]1[C@@H](O)[C@@H](O[C@@H]2[C@@H](O)[C@H](O[C@H]3O[C@H](CN)[C@@H](O)[C@H](O)[C@H]3O)[C@@H](N)C[C@H]2NC(=O)[C@@H](O)CN)OC[C@]1(C)O [Isepamicin Sulphate],-1.49
8,CC1(C)S[C@@H]2[C@H](NC(=O)C(C(=O)O)c3ccccc3)C(=O)N2[C@H]1C(=O)O (stereo not given in full) [Carbenicillin disodium],-0.23
9,COC(=O)Nc1nc2cc(Sc3ccccc3)ccc2[nH]1 [Fenbendazole],0.52
10,NC(CO)(CO)CO [Trometamol],0.58
11,CC1(C)S[C@@H]2[C@H](NC(=O)[C@H](N)c3ccccc3)C(=O)N2[C@H]1C(=O)O [Ampicillin Trihydrate],0.35
12,CCCNCC(O)COc1ccccc1C(=O)CCc1ccccc1 (stereo not given) [Propafenone HCl],-0.54
13,"CCC(=O)Oc1ccc2c(c1)CCC1C2CCC2(C)C(OC(=O)CC)CCC12 (stereo not drawn) [Estradiol dipropionate(17-Beta-Estradiol-3,17-Dipropionate)]",-1.37
14,CCN(Cc1ccncc1)C(=O)C(CO)c1ccccc1 (stereo not given) [Tropicamide],0.34
15,COc1ccc2cc(C(=O)O)ccc2c1 [6-Methoxy-2-naphthoic acid],0.27
16,O=c1ccc2ccc(OCCCCN3CCN(c4cccc5sccc45)CC3)cc2[nH]1 [Brexpiprazole],0.33
17,Nc1nnc(-c2cccc(Cl)c2Cl)c(N)n1 [Lamotrigine],2.5
18,CC(=O)OC(C)C[N+](C)(C)C (stereo not given) [Methacholine chloride],0.65
19,COc1ccc(C[C@H](N)C(=O)N[C@H]2[C@@H](O)[C@H](n3cnc4c(N(C)C)ncnc43)O[C@@H]2CO)cc1 [Puromycin 2HCl],-0.61
20,CCC1(C)CC(=O)NC1=O (stereo not given) [Ethosuximide],0.6
